# MazF activator: activators of E. coli MazEF toxin-antitoxin RNase, primary screen, biochemical, fluorescence, uHTS. Endoribonuclease toxin MazF (Escherichia coli (strain K12)), P0AE70. FAM/BHQ RNA-DNA oligo cleavage fluorescence, 5 h. activation, % at 20 µM. 0.32% of 350,000 active. AID 504720, 2011; in the data active = activation above about 50%
# Autofluor counter: compound fluorescence in toxin protease inhibitor counterscreen | compound autofluorescence counterscreen, microsphere flow cytometry; hits give high values | fluorescence intensity (no concentration beside the values) | 3.1% of 360,000 active | AID 624483; in the data active = fluorescence intensity above about 16000; inconclusive = no clear call, values can overlap the other calls
# BoNT F protease: BoNT/F light chain protease inhibitors, primary screen, biochemical, flow cytometry, MLPCN library | 0.22% of 360,000 active | AID 588497, 2011 | Botulinum neurotoxin type F light chain protease (Clostridium botulinum) | Multiplex microsphere protease cleavage assay | inhibition, % at 10 µM; in the data active = inhibition above about 35%, passing the limit was not always enough; inconclusive = no clear call, values can overlap the other calls; also: plate controls were buffer without enzyme for full effect and enzyme alone for no effect
# BoNT A protease: BoNT/A light chain protease inhibitors, primary screen, biochemical, flow cytometry, MLPCN library | Botulinum neurotoxin type A light chain protease (Clostridium botulinum A str. ATCC 3502) | multiplex microsphere protease substrate cleavage | inhibition, % at 10 µM | 0.17% of 360,000 active; in the data active = inhibition above about 30%; inconclusive = no clear call, values can overlap the other calls; also: plate controls were buffer without enzyme for full effect and enzyme alone for no effect
# Anthrax LF prot: Bacillus anthracis LF protease inhibitors, primary screen, biochemical, multiplex microsphere, MLPCN library; Lethal factor (Bacillus anthracis), P15917; multiplex microsphere protease cleavage assay; inhibition, % at 10 µM; 0.12% of 360,000 active; in the data active = inhibition above about 30%; inconclusive = no clear call, values can overlap the other calls; also: plate controls were buffer without enzyme for full effect and enzyme alone for no effect
# Target sequence (P15917 whole entry, looked up): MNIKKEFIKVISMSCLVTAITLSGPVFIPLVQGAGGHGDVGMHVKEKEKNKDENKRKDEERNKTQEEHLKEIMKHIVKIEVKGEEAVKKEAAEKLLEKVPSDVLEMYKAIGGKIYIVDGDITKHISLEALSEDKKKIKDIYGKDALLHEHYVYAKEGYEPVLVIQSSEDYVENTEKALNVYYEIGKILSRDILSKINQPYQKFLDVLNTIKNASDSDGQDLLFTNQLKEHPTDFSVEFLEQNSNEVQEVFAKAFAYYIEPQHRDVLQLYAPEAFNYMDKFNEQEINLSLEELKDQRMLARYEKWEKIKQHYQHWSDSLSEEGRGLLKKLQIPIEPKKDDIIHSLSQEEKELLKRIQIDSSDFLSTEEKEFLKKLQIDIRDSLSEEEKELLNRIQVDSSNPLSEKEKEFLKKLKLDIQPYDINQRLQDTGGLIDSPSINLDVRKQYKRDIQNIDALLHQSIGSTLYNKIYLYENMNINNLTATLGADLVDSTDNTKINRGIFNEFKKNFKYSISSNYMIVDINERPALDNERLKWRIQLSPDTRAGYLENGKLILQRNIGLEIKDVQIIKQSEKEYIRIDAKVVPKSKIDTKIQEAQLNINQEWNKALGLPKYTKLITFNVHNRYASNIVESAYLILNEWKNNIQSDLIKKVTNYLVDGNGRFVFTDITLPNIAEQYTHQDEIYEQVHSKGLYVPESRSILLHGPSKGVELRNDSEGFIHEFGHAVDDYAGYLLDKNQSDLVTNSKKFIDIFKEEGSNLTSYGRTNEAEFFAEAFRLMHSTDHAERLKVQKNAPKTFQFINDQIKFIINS
# BoNT-A LC CP1: BoNT/A light chain protease inhibitors, confirmation, biochemical, flow cytometry, cherry pick 1 | shares compounds with BoNT F protease | multiplex microsphere protease assay | 3% of 720 active | inhibition, % at 10 µM; in the data active = inhibition above about 32%
# BoNTF LC inh 1: BoNT/F light chain protease inhibitors, confirmation, biochemical, flow cytometry, cherry pick 1. shares compounds with BoNT F protease. multiplex microsphere protease cleavage assay. inhibition, % at 10 µM. 720 tested, under 10 active
# Anthrax LF CP1: Bacillus anthracis LF protease inhibitors, confirmation, biochemical, multiplex microsphere, cherry pick 1; shares compounds with BoNT F protease; multiplex microsphere protease cleavage assay; inhibition, % at 10 µM; 720 tested, under 10 active
# * = called active by the depositor; ? = inconclusive; . = no result given. An excerpt weighted towards active compounds, which were near 3.6% of everything screened. Unless noted, no rule for the calls is given here.
SMILES,MazF activator,Autofluor counter,BoNT F protease,BoNT A protease,Anthrax LF prot,BoNT-A LC CP1,BoNTF LC inh 1,Anthrax LF CP1
CCN(CC)S(=O)(=O)c1ccc(C)c(C(=O)Oc2cccc(-c3cnc4ccccc4n3)c2)c1,2,2119,35*,6,-1,-2,-5,-7
CCC(=O)Nc1nnc(S(=O)(=O)N(C)c2cc(C)cc(C)c2)s1,-1,3945,42*,-2,8,1,1,1
CC1(C)CC(=O)C2=C(C1)N(Cc1cccnc1)C(=O)C2(NC(=O)c1cccnc1)C(F)(F)F (stereo not given),3,9303,0,0,2,.,.,.
O=C(c1ccc2c(=O)n(CCc3ccccc3)c(=O)[nH]c2c1)N1CCN(c2ccccc2)CC1,-4,3518,11,-3,-8,.,.,.
CCCC(C(=O)NC(C)(C)CC)N(CC1CCCO1)C(=O)CNS(=O)(=O)c1ccc(F)cc1 (stereo not given),6,2952,2,1,30*,0,-4,4
O=C(COC(=O)Cc1ccc(Cl)c(Cl)c1)Nc1ccc2[nH]c(=O)[nH]c2c1,-17,5949,-4,1,-2,.,.,.
CCCCCn1nc(-c2ccccc2)c2nc3ccccc3nc21,-900,4862,17,22,24,.,.,.
CCOC(=O)c1ccc(N2C(=O)c3n[nH]c(C)c3C2c2ccc(OC)cc2)cc1 (stereo not given),5,4388,-4,0,-11,.,.,.
O=C(Nc1c[nH]c(=O)[nH]c1=O)c1cc([N+](=O)[O-])cc([N+](=O)[O-])c1,-4,4035,135*,-5,7,1,76*,1
COc1ccc(C(=O)NCCn2ccc3ccccc32)cc1,-2,9335,11,53*,36*,2,13,1
Cc1ccc(C2CC(c3ccc(NS(C)(=O)=O)cc3)=NN2C(=O)c2ccco2)cc1 (stereo not given),0,2791,36*,3,2,1,-4,0
CN(CC(=O)Nc1cccc(F)c1)C(=O)c1cccnc1Sc1ccccc1Cl,-7,?,0,38*,1,2,6,5
COc1cc(Cl)c(C)cc1NC(=O)CCCn1c(=O)oc2ccccc21,1,1982,6,1,0,.,.,.
COc1ccc(OC)c(N(CC(=O)NCCSC2CCCCC2)S(=O)(=O)c2ccccc2)c1,4,5795,0,0,-1,.,.,.
CCOC(=O)COn1c(=O)c(-c2ccc(OC)cc2)[n+]([O-])c2ccccc21,3,3189,4,2,11,.,.,.
CC(C)n1c(N2CCCC2)nc2c1c(=O)[nH]c(=O)n2C,-4,3676,-12,1,0,.,.,.
COc1ccc(CCNC(=O)C(C)n2nc(C)n3c(cc4occc43)c2=O)cc1OC (stereo not given),4,6489,7,0,2,.,.,.
Cc1ccc(S(=O)(=O)N2CCSC2C(=O)O)cc1 (stereo not given),-1,9796,8,1,-4,.,.,.
Cc1ccc(-c2noc(CSc3nnc(Cc4ccccc4)n3-c3ccc(Cl)cc3)n2)cc1,-9,8330,-5,0,-5,.,.,.
Cc1ccc(C)c2nc3sc(C(=O)N4CCCc5ccccc54)c(N)c3cc12,-59,14402,22,28,30*,14,7,5
Cc1cc(NC(=O)CSc2nnc(-c3ccncc3)n2C)n(-c2ccccc2)n1,2,7628,?,8,70*,1,3,4
CCOc1ccc2nc(SCC(=O)NC(=O)NCc3ccco3)sc2c1,-12,2969,-6,0,-3,.,.,.
Cc1cc2ccccc2n1CCNC(=O)c1ccccc1,-11,1420,?,?,?,24,-6,17
COC(=O)c1c(-c2ccccc2)csc1NC1=NS(=O)(=O)c2ccccc21,-2,1956,-4,0,-1,.,.,.
CCN1C[C@@H]2[C@@H]3C(=O)N(Cc4ccccc4)C(=O)[C@@H]3[C@](CC)(C1=O)N2C(=O)c1ccccc1,-6,4103,-6,0,2,.,.,.

# Bioassay records: PubChem BioAssay, several laboratories
